Among the test systems are NCI-H23 lung; NCI-H226 lung; NCI-H322M lung; HOP-62 NSCLC; NCI-H460 lung; HOP-92 NSCLC; NCI-H522 lung; A549/ATCC NSCLC; 786-0 renal; COLO 205 colon.
Holding throughout (test): NCI-60 one-dose screen, 48 h (100 = growth as untreated, 0 = no growth, -100 = all killed)
Holding throughout (conditions): 10 µM unless noted

Molecules are shown by their SMILES. Compounds without any hit were thinned out: in the full panel of roughly 83,000, 20% have a hit.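 The test compound was applied at a single concentration to cells in 96-well plates for 48 hours, and percent growth was recorded.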 Values without a mark were called inactive. Calls of active or inactive are those of the source. The calls were made as follows: active = growth percent below 10; inactive = the rest.

For the compound `COc1ccc(C2C(C#N)=C(N)Oc3c2sc2c(F)cccc32)cc1` (stereo not given), the growth was 34.6% in the assay with NCI-H23 lung; 76% in the assay with NCI-H226 lung; 50% in the assay with NCI-H322M lung; 22.9% in the assay on HOP-62 NSCLC; 11.6% with NCI-H460 lung; 41.7% in the assay on HOP-92 NSCLC. For the same compound, the growth with NCI-H522 lung was 6.47% (active); with A549/ATCC NSCLC, 36.7%; in the assay on 786-0 renal, 29.4%; in the assay on COLO 205 colon it was 5.98% (active).

Regarding `O=C1c2ccccc2C(=Cc2ccccc2)c2ccccc21`, the growth is 2.92% (active) in the assay with NCI-H23 lung; 38.7% in the assay on NCI-H226 lung; 66.8% in the assay with NCI-H322M lung; 21.3% in the assay with HOP-62 NSCLC; -6.75% (active) with NCI-H460 lung; 51.7% with HOP-92 NSCLC. For the same compound, the growth in the assay with NCI-H522 lung is -25.4% (active); in the assay with A549/ATCC NSCLC it was 19.8%; in the assay on 786-0 renal, -15.9% (active); with COLO 205 colon, -21.1% (active).

In the case of `NNC(=O)c1nc2ccccc2[nH]1`, the growth is 93.3% in the assay on NCI-H23 lung; 116% with NCI-H226 lung; 107% in the assay on NCI-H322M lung; 97.4% with HOP-62 NSCLC; 108% in the assay on NCI-H460 lung; 98.5% with HOP-92 NSCLC. Besides, the growth is 96.8% with NCI-H522 lung, 61.3% in the assay on A549/ATCC NSCLC, 102% with 786-0 renal and 103% in the assay on COLO 205 colon.

On to `CC(C)(C)n1cc(-c2ccnc(NCCCNS(=O)(=O)c3ccc(Cl)cc3)c2)c(-c2cccc(F)c2)n1`, for which the growth in the assay with NCI-H23 lung is 70.9%; with NCI-H226 lung, 80.9%; in the assay with NCI-H322M lung, 98.5%; with HOP-62 NSCLC, 93%; in the assay with NCI-H460 lung it was 59.4%; with HOP-92 NSCLC it was 73.6%. Besides, the growth in the assay on NCI-H522 lung is 84.2%; in the assay on A549/ATCC NSCLC it was 61.9%; in the assay on 786-0 renal, 71.4%; in the assay on COLO 205 colon, 43.4%.

Consider `Cc1cc(N(CCNc2ccnc3cc(Cl)ccc23)Cc2ccco2)nc(Cl)n1`, for which the growth is 14.2% in the assay on NCI-H23 lung; -62.3% (active) with NCI-H226 lung; 12.6% in the assay on NCI-H322M lung; -48.2% (active) in the assay with HOP-62 NSCLC; -59.8% (active) in the assay on NCI-H460 lung; -76.9% (active) in the assay with HOP-92 NSCLC. Further, the growth is -8.16% (active) with NCI-H522 lung, -55.8% (active) in the assay with A549/ATCC NSCLC, -92.8% (active) in the assay with 786-0 renal and -53.5% (active) in the assay on COLO 205 colon.

As to `C/C(Cc1ccc(Cl)cc1)=C(/c1ccc(Cl)cc1)c1ccc(OCCN2CCCC2)cc1`, the growth in the assay with NCI-H23 lung is 78.7%; in the assay on NCI-H226 lung it was 96.4%; with NCI-H322M lung, 93.4%; in the assay on HOP-62 NSCLC it was 91.7%; with NCI-H460 lung, 35.9%; in the assay with HOP-92 NSCLC, 60.8%. Further, the growth was 73.7% with NCI-H522 lung, 69.8% with A549/ATCC NSCLC, 86% in the assay with 786-0 renal and 61.6% in the assay with COLO 205 colon.

Take `Cc1ccc(/C=C(\C#N)c2cc3ccccc3n2C)cc1`: the growth with NCI-H23 lung was 24.6%; in the assay with NCI-H226 lung, 57.6%; in the assay on NCI-H322M lung, 58.7%; in the assay with HOP-62 NSCLC it was 47.1%; in the assay with NCI-H460 lung, 11%; in the assay on HOP-92 NSCLC, 90.5%. Besides, the growth with NCI-H522 lung is 31.3%; in the assay on A549/ATCC NSCLC, 31.2%; in the assay with 786-0 renal it was 49.9%; in the assay on COLO 205 colon, 3.21% (active).

Take `C#CCn1c2c(c3ccccc31)C[C@]1(C)[C@H]3CC[C@@H]4[C@@H]5C(=CCC[C@H]5C(=C)C)CC[C@@]4(C)[C@]3(C)CC[C@H]1C2(C)C`: the growth in the assay with NCI-H23 lung was 106%; with NCI-H226 lung it was 102%; in the assay with NCI-H322M lung it was 103%; in the assay with HOP-62 NSCLC, 97.1%; with NCI-H460 lung, 99.8%; with HOP-92 NSCLC, 124%. Besides, the growth was 96.5% in the assay on NCI-H522 lung, 102% in the assay with A549/ATCC NSCLC, 106% in the assay with 786-0 renal and 104% in the assay on COLO 205 colon.

Turning to `COC(=O)[C@]12CC[C@@H](C(/C=C/c3cccnc3)=N/O)[C@@H]1[C@H]1CC[C@@H]3[C@@]4(C)CC(=C/c5cccnc5)/C(=N/O)C(C)(C)[C@@H]4CC[C@@]3(C)[C@]1(C)CC2`, the growth is 43.1% in the assay with NCI-H23 lung; 13.7% with NCI-H226 lung; 76.5% in the assay on NCI-H322M lung; 60% in the assay on HOP-62 NSCLC; 36.8% with NCI-H460 lung; 54.4% in the assay on HOP-92 NSCLC. Further, the growth is 43.3% in the assay with NCI-H522 lung, 44.6% with A549/ATCC NSCLC, 67.8% in the assay with 786-0 renal and 18% in the assay with COLO 205 colon.

On to `O=[N+]([O-])c1ccc(/C=N\Nc2ccccc2)cc1`, for which the growth is 93.9% in the assay with NCI-H23 lung; 87.7% in the assay with NCI-H226 lung; 83% with NCI-H322M lung; 95.2% with HOP-62 NSCLC; 76.7% in the assay on NCI-H460 lung; 100% with HOP-92 NSCLC. The growth in the assay on NCI-H522 lung was 61%; in the assay on A549/ATCC NSCLC, 57.7%; in the assay on 786-0 renal, 87.2%; in the assay with COLO 205 colon it was 105%.

For the compound `Fc1ccc2c(c1)c(-c1nc(-c3c[nH]c4ncccc34)cs1)cn2CCCN1CCCCC1`, the growth is 84.9% in the assay with NCI-H23 lung; 80% in the assay with NCI-H226 lung; 80.6% in the assay on NCI-H322M lung; 65.3% in the assay on HOP-62 NSCLC; 13% in the assay with NCI-H460 lung; 45.4% in the assay with HOP-92 NSCLC. In addition, the growth in the assay on NCI-H522 lung was 94.3%; in the assay on A549/ATCC NSCLC, 65.7%; in the assay with 786-0 renal, 61.9%; with COLO 205 colon it was -73.1% (active).

Consider `Cc1cc(N(CCCNc2ccnc3cc(Cl)ccc23)Cc2ccco2)nc(N2CCOCC2)n1`, for which the growth was 52.8% with NCI-H23 lung; 82.7% in the assay with NCI-H226 lung; 72.6% in the assay on NCI-H322M lung; 64.4% in the assay on HOP-62 NSCLC; 64.8% in the assay with NCI-H460 lung; 51.8% with HOP-92 NSCLC. Also, the growth with NCI-H522 lung was 90.5%; in the assay with A549/ATCC NSCLC, 83.1%; with 786-0 renal, 68%; in the assay on COLO 205 colon it was 56.7%.

With `C[Si](C)(C)Cc1ccccc1`, the growth in the assay on NCI-H23 lung was 102%; in the assay on NCI-H226 lung, 114%; in the assay on NCI-H322M lung, 119%; in the assay on HOP-62 NSCLC, 99.9%; in the assay with NCI-H460 lung it was 120%; in the assay on HOP-92 NSCLC, 110%. In addition, the growth was 139% in the assay with NCI-H522 lung, 120% with A549/ATCC NSCLC, 98% in the assay on 786-0 renal and 139% in the assay on COLO 205 colon.

Source of the values: PubChem BioAssay (NCI).
